Assay outcomes (PubChem BioAssay)
Autofluor counter: compound fluorescence in toxin protease inhibitor counterscreen | fluorescence intensity (concentration not given with the values) | compound autofluorescence counterscreen, microsphere flow cytometry; active compounds read high | hit rate 3.1% among 360,000; in the data active means fluorescence intensity above about 16000; inconclusive means no clear call, values can overlap the other calls
Anthrax LF prot: Bacillus anthracis LF protease inhibitors, primary screen, biochemical, multiplex microsphere, MLPCN library | Lethal factor (Bacillus anthracis), P15917 | multiplex microsphere protease cleavage assay | inhibition, % at 10 µM | hit rate 0.12% among 360,000; further: plate controls were buffer without enzyme for full effect and enzyme alone for no effect
TcdB GH inh: TcdB glycohydrolase inhibitors, primary screen, biochemical, single point, plate reader; TcdB glycohydrolase enzymatic assay; inhibition, % at 9.99 µM; hit rate 0.24% among 350,000; AID 652162, 2013; in the data active means inhibition above about 10%
BoNT-F LC inh: BoNT/F light chain protease inhibitors, primary screen, biochemical, flow cytometry, MLPCN library; Botulinum neurotoxin type F light chain protease (Clostridium botulinum); Multiplex microsphere protease cleavage assay; inhibition, % at 10 µM; hit rate 0.22% among 360,000; AID 588497, 2011; in the data active means inhibition above about 35%, passing the limit was not always enough; inconclusive means no clear call, values can overlap the other calls; further: plate controls were buffer without enzyme for full effect and enzyme alone for no effect
BoNT-A LC inh2: BoNT/A light chain protease inhibitors, primary screen, biochemical, flow cytometry, MLPCN library. Botulinum neurotoxin type A light chain protease (Clostridium botulinum A str. ATCC 3502). multiplex microsphere protease substrate cleavage. inhibition, % at 10 µM. hit rate 0.17% among 360,000. AID 588499, 2011; further: plate controls were buffer without enzyme for full effect and enzyme alone for no effect
The depositor's hits bear a star; ? = inconclusive; · = no result given. This excerpt belongs to a sample that is enriched for hits. Unless noted, no stated cut-off is given here; in the data, active means inhibition above about 30%; inconclusive means no clear call, values can overlap the other calls; inactive means below that.

SMILES | Autofluor counter | Anthrax LF prot | TcdB GH inh | BoNT-F LC inh | BoNT-A LC inh2
CCOC(=O)C1CCN(C(=O)c2cccc(C(=O)N3CCC(C(=O)OCC)CC3)c2)CC1 | 21616* | 2 | 0 | -3 | ?
CC(C)N(C(=O)COC(=O)c1cc(Cl)cc(Cl)c1N)C(C)C | 21720* | -1 | · | -9 | -7
CNC(=O)C[C@H]1CC[C@H]2[C@@H](COc3ccc(NC(=O)Nc4cccc(Cl)c4)cc3C(=O)N2C)O1 | · | · | 1 | · | ·
CCOC(=O)C1=C(C)N=C2SC(C(=O)OC)=CC(=O)N2C1c1ccc(F)cc1 (stereo unspecified) | 8359 | -1 | · | -16 | 0
C=CCn1c(CCNC(=O)c2cccs2)nnc1SCC(=O)Nc1cccc(Cl)c1C | 20193* | 1 | · | -3 | ?
CO[C@@H]1CN(C)C(=O)c2cc(NC(C)=O)ccc2OC[C@H](C)N(Cc2cncnc2)C[C@H]1C | · | · | -4 | · | ·
COc1cccc(N=c2oc3ccccc3cc2-c2nc3ccccc3[nH]2)c1 | ? | 1 | · | 54* | 1
CC(C)CC#Cc1ccc2c(c1)O[C@@H](CN(C)Cc1ccccc1F)[C@@H](C)CN([C@@H](C)CO)S2(=O)=O | · | · | -1 | · | ·
COc1ccc(/C=C/C(=O)c2ccc[nH]2)cc1OC | 16560* | -1 | 0 | 0 | 0
COCCNC(=O)c1cc2cc(Br)cc(OC)c2oc1=O | 21622* | 1 | · | -4 | ?
C[C@@H]1CN([C@H](C)CO)C(=O)c2cccc(NC(=O)C3CCCCC3)c2O[C@@H]1CN(C)S(=O)(=O)c1cccs1 | · | · | 1 | · | ·
CCC(=O)N1CCc2cc(S(=O)(=O)NCCC(=O)N3CCc4ccccc4C3)ccc21 | 10223 | -4 | · | 3 | 0
Cc1ccc(-c2nc3cc(N)ccc3o2)cc1 | 23399* | -2 | · | -1 | 0
c1ccc(-c2nc3nc4ccccc4nc3n2CC2CCCO2)cc1 (stereo unspecified) | 4262 | -4 | 2 | 4 | 1
COc1ccc(-n2nc3c(N4CCC(C(=O)NCc5cccc(C)c5)CC4)nnc(C)c3c2C)cc1 | 12492 | -2 | 0 | 15 | -3
CC(=O)N(C)c1ccc(NC(=O)CCN2C(=O)c3ccccc3C2=O)cc1 | 3756 | -4 | 1 | ? | -2
C[C@@H](NC(=O)[C@H]1[C@H](CO)[C@H]2Cn3c(cccc3=O)[C@H]2N1CC1CC1)c1ccccc1 | · | · | 0 | · | ·
COc1cccc(C(=O)NC2=NCCS2)c1OC | 19499* | -7 | · | -1 | ?
C[C@@H]1CN([C@@H](C)CO)C(=O)c2cccc(NS(=O)(=O)c3ccc(F)cc3)c2O[C@@H]1CN(C)S(C)(=O)=O | · | · | -1 | · | ·
CCOC(=O)C1=C(CN2c3ccccc3CC2C)NC(=O)NC1c1ccccc1 (stereo unspecified) | 2062 | 44* | · | 16 | 54*
C[C@H]1CN([C@@H](C)CO)C(=O)c2cc(-c3cccnc3)cnc2O[C@@H]1CN(C)C(=O)NC1CCCC1 | · | · | 0 | · | ·
O=C(C[C@H]1C[C@H]2c3cc(NC(=O)c4ccc5c(c4)OCO5)ccc3O[C@H]2[C@H](CO)O1)NCCN1CCCCC1 | · | · | 1 | · | ·
CCCCn1c(SCC(=O)Nc2cc(C)on2)nc2ccsc2c1=O | 11106 | -8 | · | 5 | 0
CC(=NCC1CCCO1)c1c(O)n(C)c(=O)n(C)c1=O (stereo unspecified) | 20914* | -1 | · | -4 | -4
CCCCCn1c(CN2CCN(Cc3ccccc3)CC2)nc2c1c(=O)n(C)c(=O)n2C | 20660* | -8 | · | 7 | 5
SMILES | Autofluor counter | Anthrax LF prot | TcdB GH inh | BoNT-F LC inh | BoNT-A LC inh2
CC(=O)Nc1ccccc1NC(=O)C(F)(F)F | 16513* | -2 | · | -6 | -1
CCCCOC(=O)n1c(SCC(=O)N(CC)CC)nc2ccccc21 | 24831* | -12 | · | -7 | -5
COc1ccccc1NC(=O)Nc1c(C)n(C)n(-c2ccccc2)c1=O | 21129* | -5 | · | 2 | ?
C=CCNC(=O)c1ccc(N(C)S(=O)(=O)c2ccc(OC)cc2)cc1 | 16765* | 0 | · | -4 | -2
O=C(Cc1coc2cc(O)ccc12)NNC(=O)c1cccs1 | 3644 | 0 | 19* | 9 | 0
CCN(CC(=O)Nc1ccc2c(c1)OCCO2)Cc1cc(=O)oc2c(C)c(C)ccc12 | 20523* | -2 | 0 | 9 | ?
CC(C)NC(=O)N(C)C[C@H]1OCCCC[C@@H](C)Oc2ccc(NC(=O)CCC(F)(F)F)cc2C(=O)N([C@@H](C)CO)C[C@H]1C | · | · | 1 | · | ·
CC(CN1CCCCC1)OC(=O)/C=C/c1ccccc1 (stereo unspecified) | 3373 | -1 | 0 | 36* | 0
CSc1nc(NCc2ccco2)c2sc3nc(C(C)C)c4c(c3c2n1)CC(C)(C)OC4 | 19909* | 0 | · | 0 | ?
C[C@@H]1CN([C@H](C)CO)C(=O)Cc2cc(NS(=O)(=O)c3ccccc3)ccc2O[C@H]1CN(C)C(=O)NC1CCCCC1 | · | · | -2 | · | ·
O=C(CSc1nnc(-c2ccncc2)n1CCc1ccccc1)NCc1ccccc1 | 3687 | -3 | · | 3 | -1
C[C@H](CO)N1C[C@H](C)[C@H](CN(C)CC2CCCCC2)Oc2ccc(NC(=O)C3CCCCC3)cc2CC1=O | · | · | 2 | · | ·
COc1cccc(CNn2cnnc2)c1OCc1ccccc1F | 20043* | -4 | · | 14 | ?
O=c1cc[nH]c2cccc(Cc3ccccc3)c12 | 24296* | -4 | · | -2 | -2
Cc1noc(C)c1NC(=O)N(C)C[C@H]1Oc2c(NC(=O)Nc3ccc(F)cc3)cccc2C(=O)N([C@H](C)CO)C[C@H]1C | · | · | 1 | · | ·
COc1ccccc1C(=O)NCC[N+](C)(C)C | 6300 | -3 | 0 | 0 | -1
CC(C)(C)OC(=O)N[C@@H](Cc1ccccc1)c1nnc(SCC(=O)c2ccc(Cl)cc2)o1 | 19238* | -2 | · | 2 | 3
Cc1ccc(NC(=O)COC(=O)CN2C(=O)c3ccccc3C2=O)cc1 | 8747 | 0 | 1 | 0 | 2
Cc1ccc(-n2c(C)cc(C(=O)CSc3n[nH]c(N)n3)c2C)cc1 | 10948 | -5 | · | -9 | -1
C=CCOc1c(CNc2ccc(C(=O)O)cc2)cccc1OCC | 19846* | 0 | · | 9 | ?
Nn1c(SCC(=O)Nc2ccccc2F)nc2ccccc2c1=O | 16496* | 0 | · | -2 | ?
COc1ccc(OC)c(NC(=O)c2ccccc2SC)c1 | 16141* | 0 | · | -3 | 0
C[C@@H]1CN([C@H](C)CO)S(=O)(=O)c2ccc(C#CC3CC3)cc2O[C@@H]1CN(C)Cc1cccnc1 | · | · | 0 | · | ·
COc1cccc(C(=O)N2CCN(Cc3cccc(F)c3)CC2)c1 | 23288* | 0 | 1 | -2 | -1
CC(C)C(=O)N1CCN(c2ccc([N+](=O)[O-])cc2Cl)CC1 | 2288 | 1 | 1 | -1 | 1
